Mcl-1 Bim block = inhibitors of Bim peptide binding to Mcl-1, primary screen, biochemical, bead-based flow cytometry, multiplex; Induced myeloid leukemia cell differentiation protein Mcl-1 (Homo sapiens), Q07820; Bim peptide-Mcl-1 binding; inhibition, % at 10 µM; 190,000 compounds, 0.1% hits; in the data active = inhibition above about 40%
Bcl-xL primary = inhibitors of human Bcl-xL, primary screen, biochemical, fluorescence polarization, HTS; AID 2129, 2009; inhibition, % at 10.9 µM; Bcl-2-like protein 1 (Homo sapiens), Q07817; 320,000 compounds, 0.7% hits; GST-Bcl-xL / FITC-Bim BH3 peptide fluorescence polarization;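 active = inhibition above the mean of all tested compounds plus 3 SD, cutoff set per campaign, cut at about 30% in these data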;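 also: inhibitors lower millipolarization by displacing the labeled peptide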
Mcl1 Noxa PPI = Mcl-1/Noxa binding inhibitors, primary screen, biochemical, TR-FRET, 1536-well; Induced myeloid leukemia cell differentiation protein Mcl-1 (Homo sapiens), Q07820; TR-FRET Mcl-1/Noxa peptide binding, 2 h; inhibition, % at 21.7 µM; 220,000 compounds, 1.5% hits; AID 1022, 2008;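 active = compounds that cut the protein-peptide binding signal by more than 50% relative to plate controls in a single-dose test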;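 also: His-tagged Mcl-1 with rhodamine Noxa BH3 peptide and terbium anti-His antibody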
Mcl1 Bid PPI = Mcl-1/Bid binding inhibitors, primary screen, biochemical, TR-FRET, 1536-well. Induced myeloid leukemia cell differentiation protein Mcl-1 (Homo sapiens), Q07820. TR-FRET Mcl-1/Bid-Dy647 peptide binding. inhibition, % at 21.7 µM. 220,000 compounds, 0.97% hits. AID 1021, 2008;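 active = compounds that cut the binding signal by more than half at the single screening dose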;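 also: His-tagged Mcl-1 with europium anti-His antibody binding Bid BH3 peptide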
MCL1-BIM inh = inhibitors of MCL1 binding to BIM-BH3, primary screen, biochemical, fluorescence polarization. 320,000 compounds, 0.68% hits. inhibition, % at 10.9 µM. Induced myeloid leukemia cell differentiation protein Mcl-1 (Homo sapiens), Q07820. GST-MCL1 / FITC-Bim-BH3 fluorescence polarization;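 active = inhibition above the mean inhibition of all tested compounds plus 3 SD, set per campaign, cut at about 40% in these data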;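 also: higher means more loss of mP so more displacement of Bim peptide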
GLD-1 RNA inh = GLD-1/TGE RNA complex disruptors, primary screen, biochemical, fluorescence polarization | inhibition, % at 5.96 µM | 320,000 compounds, 0.44% hits | AID 2280, 2010 | purified GLD-1 + fluorescein TGE RNA | Female germline-specific tumor suppressor gld-1 (Caenorhabditis elegans), Q17339;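 active = percent inhibition above a per-plate cutoff, the plate mean of test compounds plus 3 SD, cut at about 30% in these data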
Target sequence (Q17339 whole entry, looked up): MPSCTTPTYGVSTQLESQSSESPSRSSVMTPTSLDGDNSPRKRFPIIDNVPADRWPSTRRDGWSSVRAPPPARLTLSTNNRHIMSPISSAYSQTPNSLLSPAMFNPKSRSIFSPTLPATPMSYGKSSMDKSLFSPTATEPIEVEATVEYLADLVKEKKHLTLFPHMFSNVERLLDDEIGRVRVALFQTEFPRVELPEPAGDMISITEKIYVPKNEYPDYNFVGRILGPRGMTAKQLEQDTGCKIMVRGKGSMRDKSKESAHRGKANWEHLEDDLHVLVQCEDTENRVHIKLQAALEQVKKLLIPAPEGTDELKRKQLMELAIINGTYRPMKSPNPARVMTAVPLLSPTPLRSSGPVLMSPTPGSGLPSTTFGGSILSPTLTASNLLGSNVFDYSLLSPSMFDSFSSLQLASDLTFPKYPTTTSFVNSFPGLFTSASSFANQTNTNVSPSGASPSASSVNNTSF
Of the large screens only hits and unclear results are named; the others gave an inactive call. An excerpt weighted towards active compounds, which were near 2.3% of everything screened.

COc1ccc2[nH]cc(C3N4CC5(C)CN3CC(C)(C4)C5=O)c2c1 (centres undefined)	Mcl1 Bid PPI 55.0
NC(=S)n1[nH]c(-c2ccc([N+](=O)[O-])cc2)c(N=Nc2ccc(Cl)cc2)c1=O	Mcl1 Noxa PPI 73, Mcl1 Bid PPI 98 (no result: Bcl-xL primary, MCL1-BIM inh, GLD-1 RNA inh)
O=C(Nc1ccc2nc(-c3ccc4nc[nH]c4c3)[nH]c2c1)c1cccs1	Mcl1 Noxa PPI 79
C=C1CCC[C@]2(C)C[C@H]3OC(=O)C(CNCCN(CC)CC)[C@H]3CC12 (some centres undefined)	none (no result: Mcl-1 Bim block, Mcl1 Noxa PPI, Mcl1 Bid PPI)
O=C(Nc1ccc2nc(-c3ccccc3)[nH]c2c1)c1cccs1	none
CCOc1ccc(NC(=O)CN(C)C(=O)c2ccccc2OCCOc2ccccc2)cc1OCC	none (no result: Mcl-1 Bim block, Mcl1 Noxa PPI, Mcl1 Bid PPI)
COc1ccc(NC(=O)N2CCN(S(C)(=O)=O)CC2)cc1	none
COc1ccc(N/C=C2\C(=O)CCc3c2oc2cc(Cl)c(O)c(Cl)c32)cc1	Mcl1 Noxa PPI 74, Mcl1 Bid PPI 86 (no result: Mcl-1 Bim block)
Nc1c2c(nc3ccccc13)CCCC2	Mcl1 Noxa PPI 51
Cc1cccc(NC(=O)c2cccs2)n1	Mcl1 Noxa PPI 78.3
CC(NC(=O)COC(=O)CN1C(=O)c2ccccc2C1=O)c1ccccc1 (centres undefined)	none (no result: Mcl-1 Bim block, Bcl-xL primary, Mcl1 Noxa PPI, Mcl1 Bid PPI, MCL1-BIM inh)
Cc1sc2cc3c(c(C(=O)c4ccccc4)[n+]2c1C)-c1cccc2cccc-3c12	none
CCOc1ccc(C2C3=C(Nc4nc(N)[nH]c(=O)c42)c2ccccc2C3=O)cc1 (centres undefined)	Mcl1 Noxa PPI 76, Mcl1 Bid PPI 52
Nc1nc(Nc2cccc(F)c2)nc(N2CCOCC2)c1[N+](=O)[O-]	Mcl1 Bid PPI 77 (no result: Mcl-1 Bim block)
CC(=O)N1CC(C(=O)Nc2ccc3c(c2)OCO3)Oc2ccccc21 (centres undefined)	none (no result: Mcl-1 Bim block, Bcl-xL primary, Mcl1 Noxa PPI, Mcl1 Bid PPI, MCL1-BIM inh)
CN(NC(=O)COc1ccccc1)c1ccccc1	Mcl1 Bid PPI 94
O=C(CCC1CCCC1)N1CCN(S(=O)(=O)c2ccc(Br)cc2)CC1	none (no result: Mcl-1 Bim block, Mcl1 Noxa PPI, Mcl1 Bid PPI)
COc1cc(OC)c(OC)cc1CNC(=O)c1cc(=O)c2ccccc2o1	none (no result: Mcl-1 Bim block, Mcl1 Noxa PPI, Mcl1 Bid PPI)
O=C(Nc1ccc2ccccc2n1)c1ccccc1Br	none (no result: Mcl-1 Bim block, Mcl1 Noxa PPI, Mcl1 Bid PPI)
Cc1cc(C)c(C(=O)CC(=O)c2ccccc2Cl)c(O)c1	none (no result: Mcl-1 Bim block, Mcl1 Noxa PPI, Mcl1 Bid PPI)
CCN(C(=O)CSc1nnc(-c2ccc3c(c2)OCO3)o1)C1CCS(=O)(=O)C1 (centres undefined)	none (no result: Mcl-1 Bim block, Mcl1 Noxa PPI, Mcl1 Bid PPI)
Oc1ccc(/C=N/Nc2cccc3cccnc23)c(O)c1	Mcl1 Noxa PPI 62
O=C(O)C1=C[C@H](c2ccc(F)cc2)C[C@H](OCCCCO)O1	none (no result: Mcl-1 Bim block)
COc1ccc(/C=N/NC(=O)c2ccc3nc[nH]c3c2)cc1OC	none (no result: Mcl-1 Bim block)
Cc1ccc(NCc2ccccc2O)cc1C	none
CC1CCc2c(sc3ncn(CC(=O)N=Nc4c(O)[nH]c5ccccc45)c(=O)c23)C1 (centres undefined)	Mcl1 Bid PPI 68 (no result: Mcl-1 Bim block)
COc1cc(NC(=O)COc2ccccc2)c(OC)cc1NC(C)=O	Mcl1 Bid PPI 95
CCOC(=O)c1sc(=S)n(C)c1C	none
C[C@H]1CN([C@@H](C)CO)C(=O)Cc2cc(NC(=O)Cc3ccccc3)ccc2O[C@H]1CN(C)C(=O)Nc1cccc2ccccc12	none (no result: Mcl-1 Bim block, Bcl-xL primary, Mcl1 Noxa PPI, Mcl1 Bid PPI, MCL1-BIM inh)
COc1ccccc1C(=O)N1CCC(N2CCN(c3ccccc3OC)CC2)CC1	none (no result: Mcl-1 Bim block)
Cc1ccccc1OCCNC(=O)CNC(=O)c1ccccc1O	Mcl1 Bid PPI 82 (no result: Mcl1 Noxa PPI)
O=c1[nH]c2cc3c(cc2cc1CN(Cc1ccccc1)Cc1nnnn1Cc1ccco1)OCCO3	none (no result: Bcl-xL primary, MCL1-BIM inh, GLD-1 RNA inh)
CCOC(=O)CC1(C)OCC(C[N+]2(C)CCCCC2)O1 (centres undefined)	none
Cn1nccc1C(=O)N1CCOCC1	none (no result: Mcl-1 Bim block, Mcl1 Noxa PPI, Mcl1 Bid PPI)
CC(=O)Nc1nnc(SCc2ccc(F)cc2)s1	none
CC1CCN(Cc2cc(=O)oc3ccc4ccccc4c23)CC1	none (no result: Mcl-1 Bim block)
C=CCSc1nc2c(sc3nc(C)cc(C)c32)c(=O)[nH]1	Mcl1 Noxa PPI 57
CNc1ccc(Br)cc(C(=O)/C=C/c2cccc(Cl)c2Cl)c1=O	Mcl1 Noxa PPI 106, Mcl1 Bid PPI 92 (no result: Bcl-xL primary, MCL1-BIM inh, GLD-1 RNA inh)

Screening results: PubChem, several laboratories
